Assay outcomes (PubChem BioAssay)
Vaccinia mCherry: vaccinia inhibition (mCherry reporter). Vaccinia virus mCherry reporter infection, fluorescence. Potency, µM (doses to about 36.5 µM), for inactives: at the highest dose activity change, negative = inhibition, most hits filed as inhibitors. actives 0.63% (n = 310,000); calls by dose curve; tested in A549 cells; also: potency is read from the fitted curve at half-maximal effect; nearly all actives have a fitted effect of over 35% in size
VACV Venus inh: inhibitors of vaccinia virus (Venus reporter); Vaccinia virus Venus reporter expression, fluorescence; Potency, µM (top dose mostly 36.5 µM), inactives show at the top dose activity change, negative = inhibition, most hits filed as inhibitors; actives 0.46% (n = 330,000); AID 720580; calls by dose curve; tested in A549 cells; also: potency is read from the fitted curve at half-maximal effect; nearly all actives have a fitted effect of over 30% in size
HCMV antiviral: human cytomegalovirus inhibition; HFF cells, HCMV-luciferase reporter, 72 h; stronger effect = lower value; activity change, negative = inhibition, % at 57.5 µM; actives 4.5% (n = 410,000); AID 1259415; in the data active = activity change below about -60%; inconclusive = no clear call, values can overlap the other calls; inactive = above about -39%
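After 16 h attachment at 37C, HFF cells received test compound and HCMV-luciferase (1 PFU/cell); reporter luminescence read 72 h later, data normalized against buffer-only and known inhibitor Salinomycin.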
LASV entry inh: blocks Lassa virus binding to or entry into cells; Potency, µM (series often up to 37.9 µM), without a hit: at the highest dose activity change, negative = inhibition, hits mostly inhibitors; AID 540256; Lassa virus pseudotype entry inhibition, cell reporter; actives 1.2% (n = 300,000); calls by dose curve; tested in HEK293 cells; also: potency is read from the fitted curve at half-maximal effect; nearly all actives have a fitted effect of over 50% in size
HCV inh: HCV inhibition; actives 3.4% (n = 340,000); Potency, µM (doses to about 41.8 µM), for inactives: top-dose activity change, negative = inhibition, hits mostly inhibitors; Huh7.5.1 HCVcc-Cre infection, luciferase reporter, 44 h; active = well fitted inhibition curve with a large enough effect; inconclusive = small, poorly fitted or top-dose-only effect, or another doubt; inactive = no such curve, though single readings can be large or run the other way; also: potency is read from the fitted curve at half-maximal effect
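HCVcc-Cre virus at an moi near 0.5 was added right after compound to cells cultured 4 h from seeding (1,000 cells/well). Luciferase activity was determined 44 h later, 15 min after substrate addition at RT.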
MARV entry inh: Marburg virus entry inhibition | Potency, µM (titrated, usually from 37.8 µM), for inactives: at the highest dose activity change, negative = inhibition, hits mostly inhibitors | actives 1.8% (n = 300,000) | Marburg virus pseudotyped entry inhibition, cell reporter; calls by dose curve; tested in HEK293 cells; also: potency is read from the fitted curve at half-maximal effect
The depositor's hits bear a star; [ ] = another dose, or the depositor's remark. Compounds with a hit are over-represented: about 7.8% of the library has one in this group of screens. % is scaled to controls: 0 for no effect and ±100 for the full control effect.

What do the screens show for `COc1cccc(NC(=O)C2=COC3=NC(=O)N(Cc4ccccc4)CCN23)c1`?
HCMV antiviral: -38.3

How did Cc1ccccc1-c1nnnn1C1CCS(=O)(=O)C1 (stereo not given) do in these assays?
HCMV antiviral: -66.8*; HCV inh: 13.0%

Results for Cc1ccccc1-c1cc(-n2ccnc2)ncn1 ?
Vaccinia mCherry: inactive; VACV Venus inh: -7.7%

How did CCOC(=O)[C@]12CCC=C1N(Cc1cccc3ccccc13)C(=O)[C@H](CC(=O)NCc1ccc(OC)c(OC)c1)C2 do in these assays?
Vaccinia mCherry: -10.7%; VACV Venus inh: inconclusive; HCMV antiviral: -64.8*

Results for COc1ccccc1C1CN(Cc2c(C)nc3sccn23)Cc2ccccc2O1 (stereo not given) ?
Vaccinia mCherry: -12.3%; VACV Venus inh: 1.1%

Results for Clc1ccc(C(Cn2ccnc2)OCc2c(Cl)cccc2Cl)c(Cl)c1 (stereo not given) ?
Vaccinia mCherry: -11.1%; VACV Venus inh: -23.6%; HCMV antiviral: -64.4*; HCV inh: -17.1%

Results for O=C(Nc1ccc(F)cc1)[C@H](CSCc1ccccc1)N1Cc2ccccc2C1=O ?
Vaccinia mCherry: -15.7%; VACV Venus inh: -12.1%; HCMV antiviral: 7.7; LASV entry inh: 10.5%[46.1 µM]; MARV entry inh: -10.1%[46.1 µM]

How did CCOC(=O)c1[nH]c(C)c(C(=O)OCC)c1C do in these assays?
Vaccinia mCherry: -12.0%; VACV Venus inh: -21.1%; HCMV antiviral: 84.6; HCV inh: inconclusive

What do the screens show for `Cc1[nH]n(-c2ccccc2)c(=O)c1N=Nc1c(O)cc(S(=O)(=O)N(C)C)c2ccccc12`?
Vaccinia mCherry: inconclusive; VACV Venus inh: inconclusive; HCMV antiviral: -99.5*; HCV inh: inconclusive

Results for O=C(Nc1ccc(F)cc1)N[C@H]1CC[C@@]23CCCN2C(=O)CCC[C@H]3C1Cc1ccccc1 (stereo not given in full) ?
HCMV antiviral: 7.7

Results for O=C(c1cc2ccc3cccnc3c2[nH]1)N1CCCCC1 ?
Vaccinia mCherry: -5.2%; VACV Venus inh: -12.5%; HCMV antiviral: -67.2*; LASV entry inh: 4.9%[46.1 µM]

How did Oc1cccc2ccc[n+](CC(O)CBr)c12 (stereo not given) do in these assays?
Vaccinia mCherry: 15.6%; VACV Venus inh: -4.1%

Results for COc1cccc(C(C)(O)c2nc(-c3ccc(S(C)(=O)=O)cc3)cs2)c1 (stereo not given) ?
Vaccinia mCherry: 9.4%; VACV Venus inh: -9.8%; HCMV antiviral: -85.7*

Results for CCOC(=O)N1CCN(c2nc(CN3CCCCC3CCO)nc3c(C)cccc23)CC1 (stereo not given) ?
Vaccinia mCherry: inactive; VACV Venus inh: -12.3%

Results for COc1cccc(Cn2c(CNC(=O)Cc3cccc(C)c3)nc3cccnc32)c1 ?
Vaccinia mCherry: -8.7%; VACV Venus inh: -8.6%; HCMV antiviral: inconclusive; LASV entry inh: -17.7%[46.1 µM]

Results for O=C(NCC1CCN(Cc2ccc(F)cc2)CC1)c1cc2ccc3cccnc3c2[nH]1 ?
Vaccinia mCherry: -29.1%; VACV Venus inh: inconclusive; HCMV antiviral: -68.1*; LASV entry inh: inconclusive

Results for Cc1ccc(N(Cc2ccccc2)C(=O)CSC(C)C(=O)Nc2cc(C)on2)cc1 (stereo not given) ?
Vaccinia mCherry: -19.5%; VACV Venus inh: 1.8%; HCMV antiviral: -63.9*

How did CSc1ccc(C(=O)N2CCc3c(cnc(C)c3CNC(=O)c3cncs3)C2)cc1 do in these assays?
Vaccinia mCherry: -0.4%; VACV Venus inh: -2.5%

What do the screens show for `Cc1ccc(-c2cc(C(=O)Nc3cc(C)on3)c3ccccc3n2)c(C)c1`?
Vaccinia mCherry: -2.5%; VACV Venus inh: -7.0%; HCMV antiviral: -33.2; LASV entry inh: -16.0%; HCV inh: -16.4%; MARV entry inh: -0.3%

What do the screens show for `Cn1nc(C(F)(F)F)c2cc(C(=O)O)sc21`?
Vaccinia mCherry: 5.6%; VACV Venus inh: -2.8%; HCMV antiviral: -28.4; LASV entry inh: -9.8%; HCV inh: 6.0%; MARV entry inh: inconclusive

How did COc1ccccc1N1C(N)=NC(N)=NC1(C)C do in these assays?
Vaccinia mCherry: inactive; VACV Venus inh: -17.1%; HCMV antiviral: -21.7; LASV entry inh: 4.1%; HCV inh: 1.8%; MARV entry inh: 10.0%

What do the screens show for `CCCC(=O)N(Cc1cc(=O)[nH]c2ccccc12)c1ccc(OC)cc1`?
Vaccinia mCherry: inconclusive; VACV Venus inh: -13.0%; HCMV antiviral: 68.6; LASV entry inh: -1.4%; HCV inh: 6.9%; MARV entry inh: -27.1%[46.1 µM]

How did COCCNC(=O)c1cccc(Nc2nc3ccccc3n3nnnc23)c1 do in these assays?
Vaccinia mCherry: -19.1%; VACV Venus inh: -16.6%; HCMV antiviral: -0.4; LASV entry inh: -6.1%[46.1 µM]

What do the screens show for `C[C@H]1[C@@H](NC(=O)Nc2ccc3c(c2)OCO3)CC[C@@]23CCCN2C(=O)CCC[C@@H]13`?
HCMV antiviral: -92.3*

Results for COc1ccc(C(C)C)cc1S(=O)(=O)n1ccnc1C ?
Vaccinia mCherry: -3.5%; VACV Venus inh: -20.6%; HCMV antiviral: -103.3*; LASV entry inh: 1.4%; HCV inh: 14.7%; MARV entry inh: 2.4%

Results for Cc1ccc(C(=O)COC(=O)c2cc(-c3cccs3)nc3ccccc23)cc1 ?
Vaccinia mCherry: -1.0%; VACV Venus inh: -10.4%; HCMV antiviral: 20.8; LASV entry inh: -33.9%[46.1 µM]; MARV entry inh: 17.4%[46.1 µM]

Results for CC(=O)N/N=C/c1c(C)[nH]n(-c2ccccc2)c1=O ?
Vaccinia mCherry: inactive; VACV Venus inh: 7.9%; HCMV antiviral: 5.9; LASV entry inh: 14.8%; HCV inh: 5.8%; MARV entry inh: -6.7%[46.1 µM]

How did CN(C)CCN(Cc1ccccc1)S(=O)(=O)c1ccc(-c2cc(C(F)(F)F)on2)s1 do in these assays?
Vaccinia mCherry: inactive; VACV Venus inh: -25.1%; HCMV antiviral: -100.0*; LASV entry inh: -6.9%[46.1 µM]

Results for COC(=O)CNC(c1ccccc1)c1cc(Br)ccc1NC(=O)CNC(=O)OCc1ccccc1 (stereo not given) ?
Vaccinia mCherry: inconclusive; VACV Venus inh: -29.3%; LASV entry inh: inconclusive; HCV inh: -29.8%; MARV entry inh: inconclusive
